# The supplement of paper PMC12645437, “Orthogonal IMiD-Degron Pairs Induce Selective Protein Degradation in Cells” (ACS Chemical Biology, 2025)
# Over roughly 8,300 sequences, “log2 fold change of degron read counts, EGFP-low vs EGFP+ sorted cells (limma voom), compound-induced degradation” has its median near -1.1; the highest 2% begin near 3.2. The full list was thinned out, with the highest values kept by preference.
# T1: CRBN, Q96SW2
# T1 chain: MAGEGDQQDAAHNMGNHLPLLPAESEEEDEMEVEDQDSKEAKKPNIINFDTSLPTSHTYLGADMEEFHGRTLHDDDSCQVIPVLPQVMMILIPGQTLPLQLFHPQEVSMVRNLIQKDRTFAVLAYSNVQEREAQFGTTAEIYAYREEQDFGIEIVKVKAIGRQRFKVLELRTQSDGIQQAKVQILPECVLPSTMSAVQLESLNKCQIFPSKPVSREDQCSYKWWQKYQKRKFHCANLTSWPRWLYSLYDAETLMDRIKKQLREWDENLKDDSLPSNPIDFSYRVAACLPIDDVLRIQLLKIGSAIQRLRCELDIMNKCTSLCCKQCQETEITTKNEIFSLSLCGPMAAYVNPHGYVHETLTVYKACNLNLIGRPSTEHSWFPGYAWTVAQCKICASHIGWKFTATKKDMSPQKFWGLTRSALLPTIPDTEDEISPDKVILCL
# B1: 46F_47C_49S_50V_52G_53H_54L_55F_67L_, Q9UKT9 (peptide)
# chain: FCCSVCGHLFTQKGNLLRHIKL
# B2: 46F_47R_49E_50Q_52G_53A_54G_55F_67L_, Q9UKT9 (peptide)
# chain: FRCEQCGAGFTQKGNLLRHIKL
# B3: 46F_47S_49N_50V_52G_53A_54E_55F_67L_, Q9UKT9 (peptide)
# chain: FSCNVCGAEFTQKGNLLRHIKL
# B4: 46F_47L_49N_50Q_52G_53H_54T_55F_67L_, Q9UKT9 (peptide)
# chain: FLCNQCGHTFTQKGNLLRHIKL
# B5: 46F_47I_49S_50V_52G_53H_54T_55F_67L_, Q9UKT9 (peptide)
# chain: FICSVCGHTFTQKGNLLRHIKL
# B6: 46F_47F_49D_50I_52G_53A_54T_55F_67L_, Q9UKT9 (peptide)
# chain: FFCDICGATFTQKGNLLRHIKL
# B7: 46F_47R_49E_50V_52G_53A_54S_55F_67L_, Q9UKT9 (peptide)
# chain: FRCEVCGASFTQKGNLLRHIKL
# B8: 46F_47C_49N_50V_52G_53A_54S_55F_67L_, Q9UKT9 (peptide)
# chain: FCCNVCGASFTQKGNLLRHIKL
# B9: 46F_47M_49E_50V_52G_53A_54S_55F_67L_, Q9UKT9 (peptide)
# chain: FMCEVCGASFTQKGNLLRHIKL
# B10: 46F_47A_49E_50V_52G_53A_54S_55F_67L_, Q9UKT9 (peptide)
# chain: FACEVCGASFTQKGNLLRHIKL
# B11: 46F_47H_49E_50V_52G_53A_54S_55F_67L_, Q9UKT9 (peptide)
# chain: FHCEVCGASFTQKGNLLRHIKL
# B12: 46F_47A_49N_50V_52G_53A_54S_55F_67L_, Q9UKT9 (peptide)
# chain: FACNVCGASFTQKGNLLRHIKL
# B13: 46F_47I_49E_50V_52G_53A_54S_55F_67L_, Q9UKT9 (peptide)
# chain: FICEVCGASFTQKGNLLRHIKL
# B14: 46F_47Y_49E_50V_52G_53A_54S_55F_67L_, Q9UKT9 (peptide)
# chain: FYCEVCGASFTQKGNLLRHIKL
# B15: 46F_47V_49E_50V_52G_53A_54S_55F_67L_, Q9UKT9 (peptide)
# chain: FVCEVCGASFTQKGNLLRHIKL
# B16: 46F_47Q_49E_50V_52G_53A_54S_55F_67L_, Q9UKT9 (peptide)
# chain: FQCEVCGASFTQKGNLLRHIKL
# B17: 46F_47Q_49E_50V_52G_53A_54D_55F_67L_, Q9UKT9 (peptide)
# chain: FQCEVCGADFTQKGNLLRHIKL
# B18: 46F_47R_49E_50I_52G_53R_54N_55F_67L_, Q9UKT9 (peptide)
# chain: FRCEICGRNFTQKGNLLRHIKL
# Biological target: T1, CRBN, Q96SW2
# Assay: log2 fold change of degron read counts, EGFP-low vs EGFP+ sorted cells (limma voom), compound-induced degradation; higher = more compound-induced degradation of the degron-EGFP fusion; degrons are variants of IKZF1/3 zinc finger 2; compound dose not given here
# Conditions: Jurkat, 18 h
# [1] = compound: compound 19 (5-tert-butyl-thalidomide)
# [2] = compound: compound 22 (5-morpholino-thalidomide)
# [3] = compound: compound 33 (diphenyl IMiD analogue)
# 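Note: pooled lentiviral library of zinc finger degron-EGFP fusions in mCherry-positive Jurkat cells, FACS-sorted after compound exposure, with degron abundance counted by next-generation sequencing.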
sequence,measurement,setting,value
B1,log2 fold change of degron read counts,[1],-2.25
same,log2 fold change of degron read counts,[2],-2.38
same,log2 fold change of degron read counts,[3],-2.22
same,log2 fold change of degron read counts,compound: thalidomide,-2.25
B2,log2 fold change of degron read counts,[1],-0.467
same,log2 fold change of degron read counts,[2],-1.48
same,log2 fold change of degron read counts,[3],0.986
same,log2 fold change of degron read counts,compound: thalidomide,-0.649
B3,log2 fold change of degron read counts,[1],-1.82
same,log2 fold change of degron read counts,[2],-2
same,log2 fold change of degron read counts,[3],-0.491
same,log2 fold change of degron read counts,compound: thalidomide,-1.04
B4,log2 fold change of degron read counts,[1],-2.86
same,log2 fold change of degron read counts,[2],-3.5
same,log2 fold change of degron read counts,[3],-3.07
same,log2 fold change of degron read counts,compound: thalidomide,-2.79
B5,log2 fold change of degron read counts,[1],-2.11
same,log2 fold change of degron read counts,[2],-2.3
same,log2 fold change of degron read counts,[3],-3.14
same,log2 fold change of degron read counts,compound: thalidomide,-2.67
B6,log2 fold change of degron read counts,[1],2.91
same,log2 fold change of degron read counts,[2],2.77
same,log2 fold change of degron read counts,[3],0.337
same,log2 fold change of degron read counts,compound: thalidomide,-0.566
B7,log2 fold change of degron read counts,[1],2.07
same,log2 fold change of degron read counts,[2],1.56
same,log2 fold change of degron read counts,[3],2.15
same,log2 fold change of degron read counts,compound: thalidomide,2.07
B8,log2 fold change of degron read counts,[1],0.743
same,log2 fold change of degron read counts,[2],0.454
same,log2 fold change of degron read counts,[3],0.99
same,log2 fold change of degron read counts,compound: thalidomide,0.32
B9,log2 fold change of degron read counts,[1],1.39
same,log2 fold change of degron read counts,[2],1.79
same,log2 fold change of degron read counts,[3],2.94
same,log2 fold change of degron read counts,compound: thalidomide,2.05
B10,log2 fold change of degron read counts,[1],3.87
same,log2 fold change of degron read counts,[2],2.73
same,log2 fold change of degron read counts,[3],0.799
same,log2 fold change of degron read counts,compound: thalidomide,1.03
B11,log2 fold change of degron read counts,[1],2.93
same,log2 fold change of degron read counts,[2],2.64
same,log2 fold change of degron read counts,[3],1.35
same,log2 fold change of degron read counts,compound: thalidomide,0.198
B12,log2 fold change of degron read counts,[1],1.32
same,log2 fold change of degron read counts,[2],0.642
same,log2 fold change of degron read counts,[3],-0.249
same,log2 fold change of degron read counts,compound: thalidomide,-1.16
B13,log2 fold change of degron read counts,[1],0.0302
same,log2 fold change of degron read counts,[2],2.88
same,log2 fold change of degron read counts,[3],2.44
same,log2 fold change of degron read counts,compound: thalidomide,2.95
B14,log2 fold change of degron read counts,[1],3.7
same,log2 fold change of degron read counts,[2],3.86
same,log2 fold change of degron read counts,[3],2.94
same,log2 fold change of degron read counts,compound: thalidomide,1.59
B15,log2 fold change of degron read counts,[1],1.21
same,log2 fold change of degron read counts,[2],2.91
same,log2 fold change of degron read counts,[3],2.54
same,log2 fold change of degron read counts,compound: thalidomide,3.54
B16,log2 fold change of degron read counts,[1],2.49
same,log2 fold change of degron read counts,[2],2.89
same,log2 fold change of degron read counts,[3],2.13
same,log2 fold change of degron read counts,compound: thalidomide,3.53
B17,log2 fold change of degron read counts,[1],-0.53
same,log2 fold change of degron read counts,[2],-0.0138
same,log2 fold change of degron read counts,[3],1.04
same,log2 fold change of degron read counts,compound: thalidomide,3.09
B18,log2 fold change of degron read counts,[1],-2.69
same,log2 fold change of degron read counts,[2],-2.64
same,log2 fold change of degron read counts,[3],-1.31
same,log2 fold change of degron read counts,compound: thalidomide,-0.795
